Laboratory results from PubChem BioAssay AID1492 (National Center for Advancing Translational Sciences (NCATS), 2009).
Records with an inconclusive call do not appear. A number with no mark means an inactive call. Calls of active or inactive are those of the source. The call rests on the fitted dose curve; in most records, active means well fitted inhibition curve with a large enough effect; inconclusive means small, poorly fitted or top-dose-only effect; inactive means flat fitted curve, though single readings scatter.

Each compound was assayed against Muscarinic acetylcholine receptor M1 (Rattus norvegicus) (UniProt P08482) (assay: Counterscreen Concentration-Response Assay for Antagonists of the Neuropeptide S Receptor: Muscarinic Receptor Calcium Signal Transduction.). Details: CHO-M1 cells, carbachol-induced calcium fluorescence, FDSS; series mostly up to 20.2 µM; activity, negative = inhibition: at the top concentration.
From the text: NIH Chemical Genomics Center [NCGC] NIH Molecular Libraries Probe Production centers Network [MLPCN] MLPCN Grant: X01-DA026210-01 Assay Submitter (PI): Heilig, Markus Alexander NCGC Assay Overview: Neuropeptide S receptor (NPSR), previously known as GPR154, is a recently de-orphanized G protein coupled receptor. Its endogenous ligand is the 20 amino acids peptide Neuropeptide S (NPS). […] NPS and its receptor are found in various tissues. Specifically they are highly expressed in brain areas that have been implicated in modulation of arousal, stress and anxiety. Central administration of NPS in mice produces an unusual profile of activity by inducing wakefulness and arousal, while at the same time suppressing anxiety. Therefore, NPSR may represent a novel drug target for the treatment of sleep and anxiety disorders. To identify NPSR antagonists, we developed a cell-based assay with transfected NPS receptor. NPS can stimulate the production of cAMP as well as release intracellular calcium in Chinese hamster ovary cells stably expressing NPS receptor. This change in intracellular calcium can be detected using a calcium indicator dye on a calcium imaging plate reader system (FDSS). To validate the specific action of compounds on the NPS receptor, a counterscreen was developed that tests compounds' antagonism of M1 muscarinic receptor stimulation by carbachol. The protein, gene and taxonomy linked to this assay refer to Rattus norvegicus, but Chinese Hamster ovary cells were actually used.
NCGC Assay Protocol Summary: A Chinese hamster ovary (CHO) cell line stably expressing muscarinic acetylcholine M1 receptor (CHO-M1) was obtained from ATCC and maintained in F-12 Kaighn's media (Invitrogen, Carlsbad, CA, 21127) supplemented with 10 % FBS, 100 units/ml penicillin, 100 ug/ml streptomycin and 250 ug/ml geneticin at 37C, 5% CO2 in a humidified atmosphere. Before the assay, aliquots of cells were frozen and stored at -135C. The assay was performed on a FDSS-7000 kinetic plate reader in 1536-well format. The maximums of kinetic fluorescence responses were converted into text files using the instrument's software data export utility. […] AC50 values were determined from concentration-response data modeled with the standard Hill equation. CHO-M1 1536-well FDSS assay protocol: (1) Frozen CHO-M1 cells were thaw, washed once with fresh media and resuspended in F-12 Kaighn's media supplemented with 10 % FBS, 100 units/ml penicillin and 100 ug/ml streptomycin. Cells were plated at 3 ul/well (1200 cells) to black, clear-bottom, tissue-culture treated 1536-well plates, and then cultured at 37C, 5 % CO2 for 16 to 30 hours. (2) Add 3 ul of calcium dye (from High Performance PBX Calcium Assay Kit, BD Biosciences). The calcium dye was prepared according to the manufactory's instruction. (3) Incubation at 37C, 5 % CO2 for 60 min. (4) Add 23 nl/well of compound in DMSO solution. The final titration for each compound was between 0.6 nM and 46 uM. (5) Load plates to FDSS-7000. The following steps were performed on FDSS-7000. (6) Record fluorescent background (Ex 480 nm, Em 520-560 nm) for 10 s. (7) Add 2 ul of stimulation reagent (1X HBSS buffer, 0.1% BSA, 60 nM carbachol). Record antagonist response (Ex 480 nm, Em 520-560 nm) for 180 s. Keywords: MLSMR, MLPCN, NIH Roadmap, qHTS, NCGC, NPS, Neuropeptide S Antagonists
`O=C(/C=C/c1ccco1)NC(=S)Nc1cccc(-c2nc3ccccc3o2)c1` was tested, and the “activity, negative = inhibition” value was -7.11%.
For `Cc1ccc2nc3ccc(N4CCCCCCC4)nn3c(=O)c2c1`, the “activity, negative = inhibition” value was 3.52%.
With `COc1ccccc1-c1nnc(SC2CCc3ccccc3NC2=O)s1` (stereo not given) the “activity, negative = inhibition” value was -0.169%.
For `OC(C#Cc1ccccn1)c1cccs1` (stereo not given), the “activity, negative = inhibition” value was -17%.
`COc1ccc(NC(=O)/C(Cl)=C(/Cl)S(=O)Cc2ccc(C)cc2)cn1` (stereo not given) was tested, and the Potency was 10 µM (active).
With `CCC(C)n1c(=O)c(C(=O)Nc2ccccc2S(N)(=O)=O)c(O)c2ccccc21` (stereo not given) the “activity, negative = inhibition” value was -8.1%.
In the case of `C(=C\c1ccccc1)/C=N/N1CCN(c2ccccn2)CC1`, the “activity, negative = inhibition” value is reported as 8.26%.
`COc1ccc(-c2cc(N)n(S(=O)(=O)c3c(F)c(F)c(F)c(F)c3F)n2)cc1OC` was tested, and the Potency was 11.2 µM (active).
In the case of `COc1cccc(C(=O)/C=C/Nc2ccc(S(=O)(=O)Nc3cccc(C(C)=O)c3)cc2)c1`, the “activity, negative = inhibition” value is reported as -19.1%.
In the case of `CCN(CC)S(=O)(=O)c1ccc2c(c1)nc(SC(C)C(N)=O)n2-c1ccc(OC)cc1` (stereo not given), the “activity, negative = inhibition” value is reported as -10.2%.
For `O=[N+]([O-])c1cc2c(cc1/C=N/n1c(-c3ccccc3)n[nH]c1=S)OCO2`, the “activity, negative = inhibition” value was -9.38%.
In the case of `Cc1ccc2oc(-c3cccc(NC(=S)NC(=O)/C=C/c4ccco4)c3)nc2c1`, the “activity, negative = inhibition” value is reported as -15.2%.
For `N#CC(C#N)=c1ccc2c(c1)NC1(CCCCC1)N=2`, the “activity, negative = inhibition” value was -17.5%.
For `O=C(NCCCN1CCOCC1)c1cc2c(=O)[nH]c3ccccc3c2s1`, the “activity, negative = inhibition” value was 4.61%.
With `N#Cc1cnn(-c2ncnc3sc4c(c23)CCCC4)c1N` the “activity, negative = inhibition” value was 9.92%.
With `CCOc1ccc(N2C(=O)CC(NCCc3ccncc3)C2=O)cc1` (stereo not given) the “activity, negative = inhibition” value was 9.94%.
With `CC1CCN(S(=O)(=O)c2ccc(C(=O)Nc3sccc3C(N)=O)cc2)CC1` the “activity, negative = inhibition” value was -2.17%.
With `O=c1cc(-c2c(F)c(F)c(F)c(F)c2F)oc2c(F)c(F)c(F)c(F)c12` the Potency was 5.01 µM (active).
For `c1ccc(N2CCN(Cc3ccnc4ccccc34)CC2)cc1`, the “activity, negative = inhibition” value was 12.5%.
For `O=C(CSC1=NCCS1)Nc1ccnc2ccccc12`, the “activity, negative = inhibition” value was 7.63%.
In the case of `O=C(/C(=C/c1ccc(Cl)cc1)c1nc2ccccc2[nH]1)c1cccs1`, the Potency is reported as 7.94 µM (active).
`O=C1Nc2ccc(S(=O)(=O)N3CCCC3C(=O)O)c3cccc1c23` (stereo not given) was tested, and the “activity, negative = inhibition” value was 0.459%.
For `CCc1ccc2oc(-c3cc(N)cc(C)c3O)nc2c1`, the “activity, negative = inhibition” value was 17.3%.
`Nc1ccc(-c2nc3c(Cl)cc(N)cc3[nH]2)cc1` was tested, and the “activity, negative = inhibition” value was -5.43%.
`Brc1ccc(CSc2ncn[nH]2)cc1` was tested, and the “activity, negative = inhibition” value was -10.8%.
For `Cc1nn(C(=O)c2cccs2)c(N)c1-c1ccccc1`, the “activity, negative = inhibition” value was 5.89%.
`COc1ccc(N(CC(=O)Nc2cccc(SC)c2)S(C)(=O)=O)cc1Cl` was tested, and the “activity, negative = inhibition” value was 7.48%.
For `O=C(O)c1cccc(Nc2ncnc3ccccc23)c1`, the “activity, negative = inhibition” value was -12.1%.
For `CN(Cc1cc(=O)[nH]c2ccccc12)C(=O)c1ccccc1`, the “activity, negative = inhibition” value was -5.45%.
With `Cc1ccc(-c2ccc(/C=C3\C(=O)ON=C3c3ccccc3)o2)c([N+](=O)[O-])c1` the Potency was 3.98 µM (active).
With `O=C(O)C1CCN(c2nc(-c3ccccc3)nc3c2oc2ccccc23)CC1` the “activity, negative = inhibition” value was -11.1%.
For `Cc1ccc(/C=C2\SC(=S)N(CC(=O)Nc3ncc(Cc4ccccc4Cl)s3)C2=O)cc1`, the “activity, negative = inhibition” value was -5.69%.
In the case of `c1ccc(-c2ccc(-c3nc(-c4cccnc4)no3)cc2)cc1`, the “activity, negative = inhibition” value is reported as 12.7%.
`COc1ccc(C2c3c(ncn(CCN4CCOCC4)c3=N)Oc3ccc4ccccc4c32)cc1OC` (stereo not given) was tested, and the “activity, negative = inhibition” value was 17.8%.
With `CCn1cc(C(=O)NCC2CCCO2)c(=O)c2cc(S(=O)(=O)N3CCCCCC3)ccc21` (stereo not given) the “activity, negative = inhibition” value was 20.3%.
For `O=C(N1CCOCC1)C1(c2ccc(Cl)cc2)CCCC1`, the “activity, negative = inhibition” value was 15.5%.
With `CN(CC(=O)NCc1ccc(F)cc1)S(=O)(=O)c1cccc2nsnc12` the “activity, negative = inhibition” value was 7.72%.
`O=C(O)CCCCCNc1nc(=S)[nH]c2ccccc12` was tested, and the “activity, negative = inhibition” value was -7.08%.
In the case of `O=C1CC(NCc2ccncc2)C(=O)N1c1ccccc1` (stereo not given), the “activity, negative = inhibition” value is reported as 7.55%.
With `C=CCOc1c(Cl)cc(CNc2ccc(N(C)C)cc2)cc1OC` the “activity, negative = inhibition” value was 7.52%.
